# Article PMC7826789 (International Journal of Molecular Sciences, 2021)
# How the values were obtained:
# Settings in all cases: Compound Concentration (nM):1000
# PDGFRB = system: PDGFRB
# PDPK1 = system: PDPK1
# PFCDPK1(P.falciparum) = system: T1, PFCDPK1(P.falciparum)
# T1 construct: gene CDPK1
# PFPK5(P.falciparum) = system: T2, PFPK5(P.falciparum)
# T2 construct: gene MAL13P1.279
# PFTAIRE2 = system: T3, PFTAIRE2
# T3 construct: gene CDK15
# PFTK1 = system: T4, PFTK1
# T4 construct: gene CDK14
# PHKG1 = system: PHKG1
# PHKG2 = system: PHKG2
# PIK3C2B = system: PIK3C2B
# PIK3C2G = system: PIK3C2G
# PIK3CA(C420R) = system: PIK3CA(C420R)
# PIK3CA(E542K) = system: PIK3CA(E542K)
# PIK3CA(E545A) = system: PIK3CA(E545A)
# PIK3CA(E545K) = system: PIK3CA(E545K)
# PIK3CA(H1047L) = system: PIK3CA(H1047L)
# PIK3CA(H1047Y) = system: PIK3CA(H1047Y)
# PIK3CA(I800L) = system: PIK3CA(I800L)
# PIK3CA(M1043I) = system: PIK3CA(M1043I)
# PIK3CA(Q546K) = system: PIK3CA(Q546K)
# PIK3CA = system: PIK3CA
# 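Also: KINOMEscan scanMAX binding as percent activity remaining versus control; lower means stronger binding.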
Structure (SMILES),Percent Control (PDGFRB),Percent Control (PDPK1),Percent Control (PFCDPK1(P.falciparum)),Percent Control (PFPK5(P.falciparum)),Percent Control (PFTAIRE2),Percent Control (PFTK1),Percent Control (PHKG1),Percent Control (PHKG2),Percent Control (PIK3C2B),Percent Control (PIK3C2G),Percent Control (PIK3CA(C420R)),Percent Control (PIK3CA(E542K)),Percent Control (PIK3CA(E545A)),Percent Control (PIK3CA(E545K)),Percent Control (PIK3CA(H1047L)),Percent Control (PIK3CA(H1047Y)),Percent Control (PIK3CA(I800L)),Percent Control (PIK3CA(M1043I)),Percent Control (PIK3CA(Q546K)),Percent Control (PIK3CA)
COc1ccc2cc(-c3c(-c4ccncc4)nc(-c4ccc(S(C)(=O)=O)cc4C)n3C)ccc2c1 [SB-633825],70%,100%,61%,77%,45%,80%,100%,84%,76%,81%,88%,79%,84%,81%,100%,91%,83%,83%,91%,70%
C/C(Nc1ccc(S(N)(=O)=O)cc1)=C1/C(=O)Nc2ccccc21 [GW335962X],59%,100%,77%,91%,95%,72%,94%,53%,100%,90%,95%,100%,100%,100%,100%,85%,100%,100%,100%,100%
COc1cc(C)c(N(C)C(=O)CN(C)C)cc1Nc1nc(Nc2cccc(F)c2C(N)=O)c2cc[nH]c2n1 [GSK2219385],100%,97%,100%,76%,79%,100%,100%,83%,100%,92%,84%,100%,97%,100%,100%,67%,100%,100%,100%,100%
NS(=O)(=O)c1ccc(N/N=C2\C(=O)Nc3ccc(-c4cnco4)cc32)cc1 [GW276655],57%,82%,93%,95%,60%,94%,100%,81%,86%,96%,81%,89%,98%,89%,94%,87%,91%,87%,97%,96%
Nc1ncnc2occ(-c3ccc(NC(=O)Nc4cc(C(F)(F)F)ccc4F)cc3)c12 [GW770249X],0%,57%,83%,100%,46%,18%,100%,100%,100%,88%,100%,100%,100%,100%,100%,100%,100%,90%,100%,100%
Cc1cc(O)cc(C)c1/C=C/c1cncc(C(N)=O)c1 [GW435821X],0.5%,96%,75%,100%,100%,100%,100%,100%,97%,85%,100%,100%,100%,100%,100%,100%,100%,88%,100%,96%
CC1=C(C(=O)Nc2ccc3[nH]ncc3c2)C(c2ccc(Cl)c(Cl)c2)CC(=O)N1 (centres unmarked) [GSK299115A],99%,100%,87%,71%,66%,49%,100%,84%,84%,77%,90%,73%,90%,73%,97%,76%,78%,68%,83%,82%
COC(=O)Nc1nc2ccc(Oc3ccc(NC(=O)Nc4cc(C(F)(F)F)ccc4F)cc3)cc2s1.Cl [GW693917A],0.1%,95%,77%,77%,27%,56%,100%,90%,100%,87%,95%,96%,100%,83%,91%,84%,82%,100%,94%,100%
O=C1Nc2ccc(C(=O)c3ccco3)cc2C1=Cc1cc(Cl)c(O)c(Cl)c1 [GW406108X],88%,97%,9.5%,93%,100%,89%,100%,70%,12%,39%,76%,76%,83%,72%,41%,79%,34%,93%,77%,91%
NS(=O)(=O)c1ccc(N/N=C2\C(=O)Nc3ccc(C(=O)NCc4ccncc4)cc32)cc1 [GW300657X],74%,65%,85%,57%,49%,73%,100%,70%,100%,86%,90%,85%,100%,75%,89%,72%,85%,94%,83%,100%
